Columns and labels:
Test in all cases: log2 ratio of Biotin-Ahx-Ub-VS probe labelling (fragment/DMSO); higher = less target engagement (more negative = stronger competition), active = hit call of the paper (q ≤ 0.05, log2 ratio ≤ -1)
Conditions in all cases: compound concentration: 200 uM; treatment time: 3 h
USP42 = target: T1, USP42 (UniProt Q9H9J4)
T1 sequence (whole entry): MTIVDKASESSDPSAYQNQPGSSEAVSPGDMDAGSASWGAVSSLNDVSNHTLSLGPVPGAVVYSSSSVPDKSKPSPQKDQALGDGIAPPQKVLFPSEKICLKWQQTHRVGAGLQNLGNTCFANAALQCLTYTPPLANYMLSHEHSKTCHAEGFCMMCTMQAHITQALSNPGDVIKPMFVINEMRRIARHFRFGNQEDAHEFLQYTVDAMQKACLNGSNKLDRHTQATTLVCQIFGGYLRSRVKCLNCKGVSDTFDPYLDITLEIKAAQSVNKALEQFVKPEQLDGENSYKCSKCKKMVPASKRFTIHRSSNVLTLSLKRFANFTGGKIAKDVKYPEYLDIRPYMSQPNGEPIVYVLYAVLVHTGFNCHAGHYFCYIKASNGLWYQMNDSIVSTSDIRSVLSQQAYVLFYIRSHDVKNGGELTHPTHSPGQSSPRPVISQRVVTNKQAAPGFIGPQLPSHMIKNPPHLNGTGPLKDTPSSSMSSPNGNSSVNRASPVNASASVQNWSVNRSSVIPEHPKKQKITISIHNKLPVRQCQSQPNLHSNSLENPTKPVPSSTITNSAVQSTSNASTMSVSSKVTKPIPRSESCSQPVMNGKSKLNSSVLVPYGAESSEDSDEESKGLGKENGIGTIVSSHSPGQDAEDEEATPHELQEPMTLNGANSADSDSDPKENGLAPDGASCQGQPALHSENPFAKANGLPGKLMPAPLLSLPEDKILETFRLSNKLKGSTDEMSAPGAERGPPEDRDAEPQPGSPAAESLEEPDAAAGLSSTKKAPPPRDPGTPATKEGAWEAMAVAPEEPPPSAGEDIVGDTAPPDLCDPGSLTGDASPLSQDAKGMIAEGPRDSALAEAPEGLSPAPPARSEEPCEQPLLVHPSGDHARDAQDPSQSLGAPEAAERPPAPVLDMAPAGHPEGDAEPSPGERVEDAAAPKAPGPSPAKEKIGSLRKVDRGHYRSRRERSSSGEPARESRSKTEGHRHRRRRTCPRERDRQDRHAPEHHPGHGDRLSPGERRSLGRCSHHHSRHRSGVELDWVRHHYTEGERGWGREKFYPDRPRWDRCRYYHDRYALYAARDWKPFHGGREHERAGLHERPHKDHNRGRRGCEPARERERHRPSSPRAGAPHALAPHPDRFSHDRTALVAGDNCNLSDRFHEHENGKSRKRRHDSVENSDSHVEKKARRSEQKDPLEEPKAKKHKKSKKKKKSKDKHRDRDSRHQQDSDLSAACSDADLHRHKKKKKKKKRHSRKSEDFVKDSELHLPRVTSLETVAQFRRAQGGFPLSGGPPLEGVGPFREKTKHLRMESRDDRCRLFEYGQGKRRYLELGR
How it was run: (§1)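 Labelled DUBs from HEK293T lysate were NeutrAvidin-enriched, digested with LysC and trypsin, and run by diaPASEF LC-MS/MS. Before that, each 495 µg sample in Tris/CHAPS/IGEPAL buffer with protease inhibitors was treated in triplicate with fragment at 200 µM or vehicle for 3 h, then with Biotin-Ahx-Ub-VS at 0.5 µM final for 1 h. Values are average log2 ratios of fragment over vehicle by unpaired t-test, based on global-median-normalised Spectronaut label-free quantities from proteins with ≥2 unique peptides.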

USP46 = USP46 (UniProt P62068)
Sequence of USP46 (P62068 whole entry): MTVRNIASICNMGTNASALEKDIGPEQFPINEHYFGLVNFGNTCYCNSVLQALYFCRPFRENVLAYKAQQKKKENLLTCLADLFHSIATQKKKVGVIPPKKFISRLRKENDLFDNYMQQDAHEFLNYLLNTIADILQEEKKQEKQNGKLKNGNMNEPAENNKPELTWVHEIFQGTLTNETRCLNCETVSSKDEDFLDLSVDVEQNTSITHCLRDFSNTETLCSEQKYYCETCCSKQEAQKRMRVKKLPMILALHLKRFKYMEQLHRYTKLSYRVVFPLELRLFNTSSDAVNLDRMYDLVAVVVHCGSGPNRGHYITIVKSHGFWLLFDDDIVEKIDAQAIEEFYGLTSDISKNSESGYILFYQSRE
How it was run: as §1

USP47 = target: T2, USP47 (UniProt Q96K76)
T2 sequence (whole entry): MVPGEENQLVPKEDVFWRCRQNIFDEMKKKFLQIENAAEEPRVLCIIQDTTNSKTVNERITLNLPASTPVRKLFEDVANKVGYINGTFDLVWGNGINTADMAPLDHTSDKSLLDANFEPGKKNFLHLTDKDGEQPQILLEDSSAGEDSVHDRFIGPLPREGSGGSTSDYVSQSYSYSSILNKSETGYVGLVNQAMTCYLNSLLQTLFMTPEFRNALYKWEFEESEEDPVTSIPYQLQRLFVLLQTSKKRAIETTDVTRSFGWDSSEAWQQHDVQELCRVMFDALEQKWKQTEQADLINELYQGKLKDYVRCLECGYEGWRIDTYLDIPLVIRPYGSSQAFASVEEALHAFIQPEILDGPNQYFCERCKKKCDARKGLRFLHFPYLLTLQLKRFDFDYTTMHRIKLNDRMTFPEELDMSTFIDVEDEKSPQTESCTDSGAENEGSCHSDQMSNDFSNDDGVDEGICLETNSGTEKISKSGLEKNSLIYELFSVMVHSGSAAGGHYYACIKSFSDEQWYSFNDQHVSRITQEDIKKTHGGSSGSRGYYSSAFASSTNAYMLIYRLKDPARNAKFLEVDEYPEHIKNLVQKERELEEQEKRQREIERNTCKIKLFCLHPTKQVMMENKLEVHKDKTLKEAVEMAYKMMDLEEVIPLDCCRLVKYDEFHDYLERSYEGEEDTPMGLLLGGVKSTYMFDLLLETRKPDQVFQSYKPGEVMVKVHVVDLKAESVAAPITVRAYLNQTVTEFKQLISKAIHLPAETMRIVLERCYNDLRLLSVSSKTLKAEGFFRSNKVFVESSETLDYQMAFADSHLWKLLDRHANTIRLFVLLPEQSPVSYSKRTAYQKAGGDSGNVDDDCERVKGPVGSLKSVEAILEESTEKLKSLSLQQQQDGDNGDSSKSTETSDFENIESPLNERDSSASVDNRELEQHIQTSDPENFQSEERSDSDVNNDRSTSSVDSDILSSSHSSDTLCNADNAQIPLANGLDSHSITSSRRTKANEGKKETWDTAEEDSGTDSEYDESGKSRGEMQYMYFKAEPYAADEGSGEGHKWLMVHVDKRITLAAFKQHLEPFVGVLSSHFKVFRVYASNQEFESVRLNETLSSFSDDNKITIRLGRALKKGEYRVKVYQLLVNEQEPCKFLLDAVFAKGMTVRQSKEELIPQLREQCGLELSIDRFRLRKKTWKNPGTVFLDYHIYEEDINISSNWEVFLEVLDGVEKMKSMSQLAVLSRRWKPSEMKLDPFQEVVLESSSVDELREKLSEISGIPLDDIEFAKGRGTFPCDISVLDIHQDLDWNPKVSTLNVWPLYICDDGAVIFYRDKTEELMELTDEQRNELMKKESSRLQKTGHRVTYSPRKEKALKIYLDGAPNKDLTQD
How it was run: as §1

USP48 = target: T3, USP48 (UniProt Q86UV5)
T3 sequence (whole entry): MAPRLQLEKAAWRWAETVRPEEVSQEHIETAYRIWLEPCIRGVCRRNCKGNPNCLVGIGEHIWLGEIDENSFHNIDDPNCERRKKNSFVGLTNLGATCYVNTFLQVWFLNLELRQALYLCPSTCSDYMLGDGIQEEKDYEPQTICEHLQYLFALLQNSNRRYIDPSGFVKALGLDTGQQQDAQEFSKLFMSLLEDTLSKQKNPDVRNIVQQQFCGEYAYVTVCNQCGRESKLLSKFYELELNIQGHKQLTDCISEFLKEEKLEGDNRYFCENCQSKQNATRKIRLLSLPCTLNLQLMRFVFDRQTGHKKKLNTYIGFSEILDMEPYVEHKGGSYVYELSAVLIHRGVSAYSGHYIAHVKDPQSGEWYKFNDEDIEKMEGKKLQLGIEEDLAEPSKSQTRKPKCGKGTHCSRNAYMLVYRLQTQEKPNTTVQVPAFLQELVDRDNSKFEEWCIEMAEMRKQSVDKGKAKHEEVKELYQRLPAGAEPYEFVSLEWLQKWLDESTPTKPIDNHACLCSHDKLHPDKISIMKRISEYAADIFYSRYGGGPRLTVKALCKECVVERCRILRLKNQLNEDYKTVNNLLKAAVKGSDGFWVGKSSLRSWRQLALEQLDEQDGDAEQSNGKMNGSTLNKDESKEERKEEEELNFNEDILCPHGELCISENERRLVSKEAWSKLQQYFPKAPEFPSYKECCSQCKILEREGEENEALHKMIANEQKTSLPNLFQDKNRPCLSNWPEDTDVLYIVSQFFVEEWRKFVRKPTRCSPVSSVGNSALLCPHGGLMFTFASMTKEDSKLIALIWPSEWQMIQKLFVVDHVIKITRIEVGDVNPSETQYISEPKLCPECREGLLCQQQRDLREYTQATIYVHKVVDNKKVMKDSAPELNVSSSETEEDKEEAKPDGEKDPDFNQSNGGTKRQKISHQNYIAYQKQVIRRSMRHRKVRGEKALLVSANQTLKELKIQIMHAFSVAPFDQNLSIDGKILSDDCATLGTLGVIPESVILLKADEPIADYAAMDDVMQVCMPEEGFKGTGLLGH
How it was run: as §1

USP5 = target: T4, USP5 (UniProt P45974)
T4 sequence (whole entry): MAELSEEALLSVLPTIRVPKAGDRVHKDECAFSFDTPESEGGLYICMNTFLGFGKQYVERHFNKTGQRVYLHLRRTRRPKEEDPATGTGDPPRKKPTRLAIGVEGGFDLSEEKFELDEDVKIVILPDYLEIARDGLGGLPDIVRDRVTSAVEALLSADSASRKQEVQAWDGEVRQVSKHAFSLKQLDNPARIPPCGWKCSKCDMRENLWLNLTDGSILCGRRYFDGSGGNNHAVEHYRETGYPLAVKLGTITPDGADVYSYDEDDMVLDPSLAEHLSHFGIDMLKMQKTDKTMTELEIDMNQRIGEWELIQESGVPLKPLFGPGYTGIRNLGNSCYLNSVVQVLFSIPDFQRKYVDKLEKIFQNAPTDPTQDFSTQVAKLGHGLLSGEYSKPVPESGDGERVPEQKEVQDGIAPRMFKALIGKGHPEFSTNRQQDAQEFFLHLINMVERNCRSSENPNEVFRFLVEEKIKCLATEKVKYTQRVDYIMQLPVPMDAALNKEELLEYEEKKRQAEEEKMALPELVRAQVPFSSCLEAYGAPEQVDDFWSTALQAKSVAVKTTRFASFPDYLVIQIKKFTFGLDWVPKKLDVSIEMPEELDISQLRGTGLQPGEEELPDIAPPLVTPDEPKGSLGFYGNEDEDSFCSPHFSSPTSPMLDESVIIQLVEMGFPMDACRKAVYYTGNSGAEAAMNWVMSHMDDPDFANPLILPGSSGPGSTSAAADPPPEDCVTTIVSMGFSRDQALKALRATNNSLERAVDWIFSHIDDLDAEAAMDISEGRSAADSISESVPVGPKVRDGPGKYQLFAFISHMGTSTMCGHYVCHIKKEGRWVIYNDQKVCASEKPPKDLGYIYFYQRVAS
How it was run: as §1

USP54 = USP54 (UniProt Q70EL1)
Sequence of USP54 (Q70EL1 whole entry): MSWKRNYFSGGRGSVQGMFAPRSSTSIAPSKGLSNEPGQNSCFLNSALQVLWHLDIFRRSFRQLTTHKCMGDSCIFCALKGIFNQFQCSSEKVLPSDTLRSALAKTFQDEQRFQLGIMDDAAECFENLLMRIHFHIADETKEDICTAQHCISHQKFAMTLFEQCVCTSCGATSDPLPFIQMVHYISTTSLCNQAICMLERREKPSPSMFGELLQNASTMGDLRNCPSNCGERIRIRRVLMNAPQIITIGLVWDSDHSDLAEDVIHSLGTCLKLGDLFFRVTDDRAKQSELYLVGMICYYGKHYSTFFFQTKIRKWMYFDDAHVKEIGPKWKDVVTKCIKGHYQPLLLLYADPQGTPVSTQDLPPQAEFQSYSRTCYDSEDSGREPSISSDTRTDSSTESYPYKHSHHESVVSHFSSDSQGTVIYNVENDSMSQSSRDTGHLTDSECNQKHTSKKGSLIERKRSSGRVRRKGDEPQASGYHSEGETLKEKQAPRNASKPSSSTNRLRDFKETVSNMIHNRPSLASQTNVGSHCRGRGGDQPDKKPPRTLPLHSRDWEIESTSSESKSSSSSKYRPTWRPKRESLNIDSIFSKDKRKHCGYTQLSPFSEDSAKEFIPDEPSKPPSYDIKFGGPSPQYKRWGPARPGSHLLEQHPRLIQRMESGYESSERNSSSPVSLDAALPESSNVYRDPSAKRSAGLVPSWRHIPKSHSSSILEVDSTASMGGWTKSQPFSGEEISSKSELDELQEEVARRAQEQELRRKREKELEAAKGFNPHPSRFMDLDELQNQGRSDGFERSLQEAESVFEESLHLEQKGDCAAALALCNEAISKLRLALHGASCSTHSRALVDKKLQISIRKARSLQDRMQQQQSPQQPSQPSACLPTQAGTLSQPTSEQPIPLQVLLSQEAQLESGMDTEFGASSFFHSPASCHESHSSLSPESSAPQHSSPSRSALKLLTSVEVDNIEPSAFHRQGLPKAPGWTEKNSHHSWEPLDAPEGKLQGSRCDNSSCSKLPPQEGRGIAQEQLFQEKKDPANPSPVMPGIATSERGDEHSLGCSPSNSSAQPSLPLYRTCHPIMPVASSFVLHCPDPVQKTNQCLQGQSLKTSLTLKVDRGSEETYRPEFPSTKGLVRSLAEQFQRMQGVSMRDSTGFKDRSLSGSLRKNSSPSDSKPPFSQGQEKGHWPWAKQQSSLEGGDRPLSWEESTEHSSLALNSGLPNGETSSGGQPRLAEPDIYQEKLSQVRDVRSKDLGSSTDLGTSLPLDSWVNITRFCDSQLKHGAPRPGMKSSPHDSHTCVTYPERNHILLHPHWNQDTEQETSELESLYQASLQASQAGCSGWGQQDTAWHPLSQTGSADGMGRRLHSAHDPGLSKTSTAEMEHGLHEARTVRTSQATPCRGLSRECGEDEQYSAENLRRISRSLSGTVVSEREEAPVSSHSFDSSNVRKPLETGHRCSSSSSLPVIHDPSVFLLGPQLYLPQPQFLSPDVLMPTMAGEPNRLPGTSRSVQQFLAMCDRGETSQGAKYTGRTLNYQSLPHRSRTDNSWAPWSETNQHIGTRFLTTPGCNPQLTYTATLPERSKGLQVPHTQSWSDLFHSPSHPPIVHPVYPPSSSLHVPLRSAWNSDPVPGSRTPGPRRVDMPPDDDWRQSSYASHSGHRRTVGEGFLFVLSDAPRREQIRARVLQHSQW
How it was run: as §1

USP7 = USP7 (UniProt Q93009)
Sequence of USP7 (Q93009 whole entry, looked up): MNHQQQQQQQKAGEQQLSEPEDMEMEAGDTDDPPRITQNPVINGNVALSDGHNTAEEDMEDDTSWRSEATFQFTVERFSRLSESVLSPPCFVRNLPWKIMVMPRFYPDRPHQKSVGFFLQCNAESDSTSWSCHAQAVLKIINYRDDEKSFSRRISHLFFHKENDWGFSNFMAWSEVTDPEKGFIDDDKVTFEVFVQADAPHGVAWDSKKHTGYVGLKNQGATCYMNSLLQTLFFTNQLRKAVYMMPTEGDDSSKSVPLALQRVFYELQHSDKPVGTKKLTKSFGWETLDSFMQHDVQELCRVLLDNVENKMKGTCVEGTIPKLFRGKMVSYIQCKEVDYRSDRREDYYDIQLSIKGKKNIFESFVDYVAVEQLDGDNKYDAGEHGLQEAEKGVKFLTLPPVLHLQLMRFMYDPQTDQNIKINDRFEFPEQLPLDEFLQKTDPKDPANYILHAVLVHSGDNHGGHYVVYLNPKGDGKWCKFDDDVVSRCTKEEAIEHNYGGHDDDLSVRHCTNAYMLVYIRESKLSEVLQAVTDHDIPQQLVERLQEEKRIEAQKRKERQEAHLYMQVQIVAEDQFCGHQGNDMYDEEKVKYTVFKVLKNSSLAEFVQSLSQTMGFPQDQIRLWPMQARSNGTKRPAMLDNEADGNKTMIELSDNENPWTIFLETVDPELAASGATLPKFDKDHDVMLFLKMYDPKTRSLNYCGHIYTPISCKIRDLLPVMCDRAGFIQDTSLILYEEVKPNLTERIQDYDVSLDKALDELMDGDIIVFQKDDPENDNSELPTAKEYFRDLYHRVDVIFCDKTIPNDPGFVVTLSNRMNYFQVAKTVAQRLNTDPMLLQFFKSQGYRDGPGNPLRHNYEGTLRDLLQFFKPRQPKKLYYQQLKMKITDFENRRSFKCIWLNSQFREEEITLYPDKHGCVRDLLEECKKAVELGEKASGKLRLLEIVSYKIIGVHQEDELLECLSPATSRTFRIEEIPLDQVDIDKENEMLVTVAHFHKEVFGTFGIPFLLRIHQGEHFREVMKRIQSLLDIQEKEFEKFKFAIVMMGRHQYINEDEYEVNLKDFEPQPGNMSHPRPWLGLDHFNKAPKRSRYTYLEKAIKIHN
How it was run: as §1

USP8 = target: T5, USP8 (UniProt P40818)
T5 sequence (whole entry): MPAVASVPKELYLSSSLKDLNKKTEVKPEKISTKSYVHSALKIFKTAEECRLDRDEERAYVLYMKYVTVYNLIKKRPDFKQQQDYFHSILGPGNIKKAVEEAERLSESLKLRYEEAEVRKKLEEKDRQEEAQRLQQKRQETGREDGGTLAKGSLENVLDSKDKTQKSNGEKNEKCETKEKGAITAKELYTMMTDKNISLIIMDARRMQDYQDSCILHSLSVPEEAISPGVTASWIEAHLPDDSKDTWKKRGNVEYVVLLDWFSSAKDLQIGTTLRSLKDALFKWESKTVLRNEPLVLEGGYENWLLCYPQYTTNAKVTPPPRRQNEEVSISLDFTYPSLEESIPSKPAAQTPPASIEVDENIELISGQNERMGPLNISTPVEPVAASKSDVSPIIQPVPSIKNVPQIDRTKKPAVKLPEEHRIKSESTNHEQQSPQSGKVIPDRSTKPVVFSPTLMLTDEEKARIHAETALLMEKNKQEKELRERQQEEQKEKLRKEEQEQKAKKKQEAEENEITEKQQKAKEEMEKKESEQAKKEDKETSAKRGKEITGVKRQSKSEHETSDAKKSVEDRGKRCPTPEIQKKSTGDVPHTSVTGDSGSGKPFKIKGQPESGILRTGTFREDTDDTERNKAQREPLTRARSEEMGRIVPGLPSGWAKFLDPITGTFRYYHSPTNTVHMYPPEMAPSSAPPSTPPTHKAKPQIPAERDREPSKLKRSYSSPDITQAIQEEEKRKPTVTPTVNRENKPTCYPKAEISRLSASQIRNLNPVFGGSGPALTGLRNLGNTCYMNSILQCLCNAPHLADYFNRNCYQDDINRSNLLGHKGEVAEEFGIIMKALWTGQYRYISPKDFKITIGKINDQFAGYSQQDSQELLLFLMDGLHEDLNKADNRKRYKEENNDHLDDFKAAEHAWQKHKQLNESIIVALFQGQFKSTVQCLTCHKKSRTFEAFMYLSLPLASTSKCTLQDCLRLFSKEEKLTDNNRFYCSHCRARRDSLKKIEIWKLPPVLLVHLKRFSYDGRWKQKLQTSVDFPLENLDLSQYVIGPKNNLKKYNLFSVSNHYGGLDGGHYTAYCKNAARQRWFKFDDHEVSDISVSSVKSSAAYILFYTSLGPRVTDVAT
How it was run: as §1

USP9X = USP9X (UniProt Q93008)
How it was run: as §1

UniProt O00487 = target: UniProt O00487
Sequence of UniProt O00487 (O00487 whole entry): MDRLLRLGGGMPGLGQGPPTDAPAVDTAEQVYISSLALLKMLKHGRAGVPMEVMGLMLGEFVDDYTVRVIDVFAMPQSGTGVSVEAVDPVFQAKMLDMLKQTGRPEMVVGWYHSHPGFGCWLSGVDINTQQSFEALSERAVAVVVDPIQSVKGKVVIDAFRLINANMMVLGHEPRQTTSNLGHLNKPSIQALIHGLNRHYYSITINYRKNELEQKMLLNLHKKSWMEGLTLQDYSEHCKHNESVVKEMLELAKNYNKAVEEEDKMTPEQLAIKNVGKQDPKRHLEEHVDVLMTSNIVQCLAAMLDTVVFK
How it was run: as §1

Measured: log2 ratio of Biotin-Ahx-Ub-VS probe labelling

Cc1c(C#N)c(NC(=O)CCl)n(Cc2ccco2)c1C
inactive: USP42 0.0887 | USP46 -0.16 | USP47 -0.217 | USP48 -0.398 | USP5 -0.329 | USP54 -0.38 | USP7 -0.563 | USP8 -0.000142 | USP9X -0.241 | UniProt O00487 -0.177
